Results as given in PubChem BioAssay.

Test system: not listed separately
Assay: small-molecule binders of probe aNOTCH2, primary screen, biochemical, small-molecule microarray, 635/667 nm fluorescence (AID 1121);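 further: score merges feature fluorescence read at 667 nm with its signal to noise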
Details: higher = more signal

| SMILES | composite z-score |
| --- | --- |
| CN1C(=O)C2C=CC(C(O)c3ccc(I)cc3)N(N(c3ccccc3)c3ccccc3)C2C1=O (centres undefined) | 0.0129 |
| C=CCC(OC(C)=O)[C@@H]1[C@@H](N(Cc2ccc(-c3ccccc3)cc2)C(=O)Cc2ccc(OC)cc2)c2cc(OCCCO)ccc2N1C(=O)Cc1ccc(OC)cc1 (some centres undefined) | 0.146 |
| Cc1ccc(S[C@]2(C(=O)NC(C)C)CC(=O)N(Cc3ccccc3)[C@@H]2c2ccc(CO)cc2)cc1 | -0.0451 |
| C=CCNC(=O)[C@H]1[C@@H]2C(=O)O[C@@H](c3ccccc3)[C@@H](c3ccccc3)N2[C@@H](c2ccc(OCCO)cc2)[C@]12C(=O)N(C(=O)OCCOC)c1ccc(C#CCC(C(=O)OC)C(=O)OC)cc12 | 0.0654 |
| CCCCCN1CC=CC23O[C@@H]4/C=C\CCCOC(=O)C4[C@H]2C(=O)N(CCO)[C@@H]3C1=O (some centres undefined) | -0.14 |
| CN1C2C=C(c3ccc(CO)cc3)C(C3C(=O)N(C(N)=O)C(=O)C32)C1C1CC1 (centres undefined) | -0.146 |
| Cc1ccc(S(=O)(=O)N2[C@@H](c3ccccc3)C(C(=O)O)=C[C@H]2C(C)(C)C)cc1 | 0.0458 |
| C=C(C(=O)CC[C@@H](OC(=O)c1ccccc1-c1ccccc1C(=O)O)c1ccc(CO)o1)C(C)C | -0.112 |
| COC(=O)[C@@]1(Cc2ccc(F)cc2)[C@@H]2C(=CC(=O)[C@H]2CC(=O)C(=O)N2CCCC2)CN1C(=O)c1ccccc1 | 0.845 |
| COC(=O)C(CC#Cc1ccc2c(c1)[C@]1(C(=O)N2)[C@H](C(=O)N2CCCCCCC2)[C@H]2C(=O)O[C@H](c3ccccc3)[C@H](c3ccccc3)N2[C@@H]1c1ccc(OCCO)cc1)C(=O)OC | 1.19 |
| C=CC[C@H](OC(=O)Nc1ccc(SC)cc1)c1ccc(O)c(F)c1 | -0.168 |
| Cc1cccc([C@H]2C[C@H]3C(Br)=C[C@@]2(CO)C(=O)[C@]32CO2)c1 | -0.147 |
| C=C(CCCC)C(=O)CC[C@H](OC(=O)c1ccccc1-c1ccccc1C(=O)O)c1cccc(OCCO)c1 | -0.126 |

Molecular target: Carbonic anhydrase 2 (Homo sapiens) (UniProt P00918)
Assay: CAII small-molecule binders, profiling panel, biochemical, small-molecule microarray, Alexa647-labelled CAII (AID 1122)
Details: CAII-A647 binding fluorescence, higher = more signal

| SMILES | composite z-score |
| --- | --- |
| CCOC(=O)C1=CC[C@@H](c2ccccc2)N(S(=O)(=O)c2ccc(C)cc2)[C@@H]1C#N | 0.518 |
| C=CCN1C(=O)[C@]2(O[C@H](CCO)[C@@H]([Si](C)(C)c3ccc(OC)cc3)[C@@H]2C)c2cc(N3C(=O)c4ccccc4Oc4ccccc43)ccc21 | 0.467 |
| C=CCOC(=O)[C@H]1[C@@H]2C(=O)O[C@@H](c3ccccc3)[C@@H](c3ccccc3)N2[C@@H](c2ccc(OCCOC(=O)[C@H]3C[C@H]4C(=O)NCC(=O)N4[C@H]3c3ccc(O)cc3)cc2)[C@]12C(=O)Nc1ccccc12 | 0.6 |
| C=CCOC(=O)[C@H]1[C@@H]2C(=O)O[C@@H](c3ccccc3)[C@@H](c3ccccc3)N2[C@@H](c2ccc(OCCOC(=O)[C@@H]3C[C@@H]4C(=O)N[C@@H](Cc5ccccc5)C(=O)N4[C@@H]3c3ccc(O)cc3)cc2)[C@]12C(=O)Nc1ccc(I)cc12 | 0.218 |
| CC(C)[Si](C#Cc1ccccc1)(O[C@H](c1ccccc1)c1cn(Cc2ccccc2)nn1)C(C)C | 0.57 |
| O=C(NCCN1CCOCC1)[C@@H]1c2ccccc2C(=O)N(CC23CC4CC(CC(C4)C2)C3)[C@H]1c1ccc(CO)cc1 | 0.642 |
| O=C1O[C@@H](c2ccccc2)[C@@H](c2ccccc2)N2[C@@H](c3ccccc3OCCO)[C@]3(C(=O)Nc4ccc(C#CC5(O)CCCCCC5)cc43)[C@@H](C(=O)N3CCCCCCC3)[C@H]12 | 1.06 |
| CCOC(=O)C[C@H]1[C@H](OC(=O)c2ccc(-c3ccccc3)cc2)[C@@H](NC(=O)C2CCCCC2)c2cc(OCCCO)ccc2N1C(=O)Cc1ccc(OC)cc1 | -0.0434 |
| C=CCC(OC(C)=O)[C@@H]1[C@@H](N(Cc2cccc3ccccc23)C(=O)c2ccc(C)cc2)c2cc(OCCCO)ccc2N1C(=O)Cc1ccc2ccccc2c1 (some centres undefined) | 0.15 |
| COC(=O)C1(CC(C)C)C=C2C(=C(C)C(=O)C2C)CN1 (centres undefined) | 0.754 |
| COC(=O)[C@@]1(Cc2ccc(F)cc2)[C@H]2c3cc(C(=O)N4CCCC4)n(C[C@H](O)CO)c3C[C@H]2CN1C(=O)c1ccccc1 | 0.844 |
| COC(=O)C(CC#Cc1ccc2c(c1)[C@]1(C(=O)N2)[C@H](C(=O)NC[C@H](O)c2ccccc2)[C@H]2C(=O)O[C@H](c3ccccc3)[C@H](c3ccccc3)N2[C@@H]1c1ccc(O)cc1)C(=O)OC | 0.683 |
| CC(C)c1ccc(NN2C(C(O)C3CCCCC3)C=CC3C(=O)N(c4ccccc4)C(=O)C32)cc1 (centres undefined) | 0.632 |
| CN(C)C(=O)[C@]1(CCS(=O)(=O)c2ccccc2)N=C(c2ccc(OCCCO)cc2)O[C@@H]1c1ccccc1CN=[N+]=[N-] | 0.73 |
| COc1ccc(C(=O)Nc2cccc(CN3C(=O)[C@]4(O[C@H](CC(=O)N(CCO)Cc5ccccc5)[C@@H]([Si](C)(C)c5ccc(OC)cc5)[C@@H]4C)c4ccccc43)c2)cc1 | 0.325 |
| C=CCNC(=O)[C@@H]1[C@H]2C(=O)O[C@H](c3ccccc3)[C@H](c3ccccc3)N2[C@H](c2ccc(O)cc2)[C@@]12C(=O)N(C(=O)OCCOC)c1ccc(C#CCC(C(=O)OC)C(=O)OC)cc12 | 0.271 |
| C=CCNC(=O)[C@H]1[C@@H]2C(=O)O[C@@H](c3ccccc3)[C@@H](c3ccccc3)N2[C@@H](c2ccc(OCCO)cc2)[C@]12C(=O)N(C(=O)OCCOC)c1ccc(C#CCNC(N)=O)cc12 | 0.396 |
| COC(=O)[C@@]1(Cc2ccc(OC)cc2)[C@@H]2[C@@H](CC(=O)[C@H]2CC(=O)C(=O)N(C)C)CN1C(=O)c1ccccc1 | 0.617 |

| SMILES | composite z-score |
| --- | --- |
| CC(C)N1C(=O)[C@@]2(Cc3ccccc31)c1ccccc1C(=O)N(Cc1ccccc1C(F)(F)F)[C@H]2c1ccc(CO)cc1 | 0.754 |
| COc1ccc(C#Cc2ccc3c(c2)[C@]2(C(=O)N3)[C@H](c3ccccc3OCCO)N3[C@H](c4ccccc4)[C@H](c4ccccc4)OC(=O)[C@H]3[C@@H]2C(=O)NC[C@H](O)c2ccccc2)cc1 | 0.373 |
| O=C1O[C@H](c2ccccc2)[C@H](c2ccccc2)N2[C@H]1[C@@H](C(=O)O)[C@]1(C(=O)Nc3ccccc31)[C@H]2c1ccc(OCCO)cc1 | 0.749 |
| Cc1ccc(S[C@]2(C(=O)NCCN3CCOCC3)CC(=O)N(C(C)C)[C@@H]2c2ccc(CO)cc2I)cc1 | 0.288 |
| COc1ccc([Si](C)(C)[C@H]2[C@H](CC(=O)N(CCO)Cc3ccccc3)O[C@@]3(C(=O)N(c4ccccc4)c4ccccc43)[C@@H]2C)cc1 | 0.34 |
| CN1C(=O)C2C=CC(C(O)c3ccc(I)cc3)N(N(c3ccccc3)c3ccccc3)C2C1=O (centres undefined) | 0.243 |
| C=CCC(OC(C)=O)[C@@H]1[C@@H](N(Cc2ccc(-c3ccccc3)cc2)C(=O)Cc2ccc(OC)cc2)c2cc(OCCCO)ccc2N1C(=O)Cc1ccc(OC)cc1 (some centres undefined) | 0.306 |
| Cc1ccc(S[C@]2(C(=O)NC(C)C)CC(=O)N(Cc3ccccc3)[C@@H]2c2ccc(CO)cc2)cc1 | 0.445 |
| C=CCNC(=O)[C@H]1[C@@H]2C(=O)O[C@@H](c3ccccc3)[C@@H](c3ccccc3)N2[C@@H](c2ccc(OCCO)cc2)[C@]12C(=O)N(C(=O)OCCOC)c1ccc(C#CCC(C(=O)OC)C(=O)OC)cc12 | 0.702 |
| CCCCCN1CC=CC23O[C@@H]4/C=C\CCCOC(=O)C4[C@H]2C(=O)N(CCO)[C@@H]3C1=O (some centres undefined) | 0.823 |
| CN1C2C=C(c3ccc(CO)cc3)C(C3C(=O)N(C(N)=O)C(=O)C32)C1C1CC1 (centres undefined) | -0.117 |
| Cc1ccc(S(=O)(=O)N2[C@@H](c3ccccc3)C(C(=O)O)=C[C@H]2C(C)(C)C)cc1 | 0.756 |
| C=C(C(=O)CC[C@@H](OC(=O)c1ccccc1-c1ccccc1C(=O)O)c1ccc(CO)o1)C(C)C | 0.75 |
| COC(=O)[C@@]1(Cc2ccc(F)cc2)[C@@H]2C(=CC(=O)[C@H]2CC(=O)C(=O)N2CCCC2)CN1C(=O)c1ccccc1 | 0.65 |
| COC(=O)C(CC#Cc1ccc2c(c1)[C@]1(C(=O)N2)[C@H](C(=O)N2CCCCCCC2)[C@H]2C(=O)O[C@H](c3ccccc3)[C@H](c3ccccc3)N2[C@@H]1c1ccc(OCCO)cc1)C(=O)OC | 1.12 |
| C=CC[C@H](OC(=O)Nc1ccc(SC)cc1)c1ccc(O)c(F)c1 | 0.577 |
| Cc1cccc([C@H]2C[C@H]3C(Br)=C[C@@]2(CO)C(=O)[C@]32CO2)c1 | 0.362 |
| C=C(CCCC)C(=O)CC[C@H](OC(=O)c1ccccc1-c1ccccc1C(=O)O)c1cccc(OCCO)c1 | 0.749 |
